The nature of assay [1]: NCI Yeast Anticancer Drug Screen. Data for the rad50 strain (AID 155).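 Also: 0% = growth of vehicle-only cultures of the same strain.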 The note with it: S. cerevisiae rad50 strain growth inhibition; at 50.0 µM; hits give high values. Summed up: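 Yeast carrying a defined DNA repair defect were exposed to test compounds, and growth was compared with vehicle-treated controls to give percent inhibition.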
Assay [2] in a line: NCI Yeast Anticancer Drug Screen. Data for the mec2-1 strain (AID 157). The note with it: S. cerevisiae mec2-1 strain, at 50.0 µM, hits give high values. Summed up:
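Growth inhibition is read against vehicle-treated controls after compound exposure of the mec2-1 yeast strain, which is defective in DNA damage repair or cell cycle control.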

A short description of assay [3]: NCI Yeast Anticancer Drug Screen. Data for the sgs1 mgt1 strain (AID 161).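 Also: 0% = growth of cultures given vehicle only.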 The settings on record: S. cerevisiae sgs1 mgt1 strain, at 50.0 µM, hits give high values. Summed up: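 This yeast growth screen uses a strain with defined DNA-repair lesions; compound-treated growth is compared with vehicle-treated growth.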
Assay [4] in a line: NCI Yeast Anticancer Drug Screen. Data for the cln2 rad14 strain (AID 165).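 Also: 0% = growth equal to vehicle treated cultures.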 The settings on record: S. cerevisiae cln2 rad14 strain, at 50.0 µM, hits give high values. Put shortly: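 Growth inhibition, relative to vehicle-treated controls, is the read-out. The test organism is a yeast strain with defined genetic alterations, cln2 rad14.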
A short description of assay [5]: NCI Yeast Anticancer Drug Screen. Data for the bub3 strain (AID 167). The note with it: S. cerevisiae bub3 mutant strain, at 50.0 µM, hits give high values. Summed up: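 Compounds were applied to a genetically altered yeast strain carrying a cell-cycle control defect. Growth inhibition was scored against vehicle-treated controls.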
Assay [6] can be described thus: NCI Yeast Anticancer Drug Screen. Data for the mlh1 rad18 strain (AID 175). The note with it: S. cerevisiae mlh1 rad18 strain growth inhibition; at 50.0 µM; hits give high values. Summed up:
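Cells of a genetically altered yeast strain, deficient in DNA damage repair, were treated with compound. Their growth was then compared with that of vehicle-treated cultures to give inhibition.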

This is part of a sample that, as a whole, favours compounds with a hit. Of some 79,000 tested, about 15% had one in any assay. A number with no mark means an inactive call. Active and inactive are the calls of the source. Rule as the data show it: active = growth inhibition above about 70%; inactive = the rest.

With `CC(C)(C)C1CCC2c3c([nH]c4ccccc34)C3C(=O)N(c4ccc(Cl)cc4)C(=O)C3C2C1` (stereo not drawn), the growth inhibition in assay [1] was 37.6%; in assay [2], -20%; in assay [3], -6.1%; in assay [4], -44.4%; in assay [5], -25.4%; in assay [6], -13.2%.

For the molecule `Nc1ccc(C(=O)NCCCC(=O)O)cc1`, the growth inhibition in assay [1] is -1.85%; in assay [2] it was 19.2%; in assay [3], -1.75%; in assay [4], 0.85%; in assay [5] it was -3.75%; in assay [6], -14.6%.

In the case of `COc1c(O)c2c(=O)cc3c4c5c(cc(=O)c6c(O)c(OC)c(CC(C)O)c(c(c1CC(C)O)c24)c65)OCO3` (stereo not drawn), the growth inhibition in assay [1] was 74.5% (active); in assay [2], 97.8% (active); in assay [3], 76.3% (active); in assay [4], 37.5%; in assay [5], 5.55%; in assay [6] it was 70.5% (active).

On to `O=C1NCC/C1=C\c1ccc(Cl)c(Cl)c1`, for which the growth inhibition was 9.4% in assay [1]; -12.4% in assay [2]; -10.3% in assay [3]; -17.6% in assay [4]; -7.7% in assay [5]; -13.5% in assay [6].

As for `O=C(n1[nH]c(=O)n(-c2ccc([N+](=O)[O-])cc2)c1=O)C(Cl)(Cl)Cl`, the growth inhibition in assay [1] was 7.9%; in assay [2], -15.3%; in assay [3], 22.5%; in assay [4], 7.6%; in assay [5] it was 12.7%; in assay [6], -28.9%.

As for `CCOC(=O)Cc1c(C)cc(C)cc1C`, the growth inhibition is 18.9% in assay [1]; -6.3% in assay [2]; -10.4% in assay [3]; 3.35% in assay [4]; 15.7% in assay [5]; 10.4% in assay [6].

Take `O=c1oc2c(CN3CCOCC3)c(O)ccc2c2c1CCCC2`: the growth inhibition in assay [1] is 24.8%; in assay [2] it was 21.5%; in assay [3] it was 22.8%; in assay [4], 29.9%; in assay [5] it was 43.6%; in assay [6], 31.9%.

Take `O=C(OC1CCCC1)C1(O)CCCCC1`: the growth inhibition in assay [1] was 18.2%; in assay [2] it was 12.7%; in assay [3], 3.8%; in assay [4] it was 10.5%; in assay [5], -2.15%; in assay [6], -16.2%.

For `COC1/C=C\C=C(/C)C(=O)Nc2cc3nc4cccc(Br)c4oc-3c(c2=O)CC(C)CC(OC)C(O)C(C)/C=C(\C)C1OC(N)=O` (stereo not drawn), the growth inhibition was 33.1% in assay [1]; 21.8% in assay [2]; 26.2% in assay [3]; 21.9% in assay [4]; 44.1% in assay [5]; 16.5% in assay [6].

For the molecule `COC(=O)c1cc(C(=O)OC)c(C/C(=N/NC(=O)C[N+](C)(C)C)C(=O)Nc2cccc(C(F)(F)F)c2)nc1C/C(=N/NC(=O)C[N+](C)(C)C)C(=O)Nc1cccc(C(F)(F)F)c1`, the growth inhibition in assay [1] is -14.5%; in assay [2], -1.45%; in assay [3], -11.6%; in assay [4], 17.1%; in assay [5], 11.4%; in assay [6] it was -2.3%.

`CCCCOC(=O)c1ccc(OCCCC)cc1`: the growth inhibition in assay [1] is 23.6%; in assay [2], 19.6%; in assay [3] it was 16.6%; in assay [4], 13.2%; in assay [5], 10.5%; in assay [6], 17.8%.

As for `Cc1cc(C)c(C(C=O)c2ccccc2)c(C)c1` (stereo not drawn), the growth inhibition in assay [1] is 18.6%; in assay [2], 2.85%; in assay [3], 10.3%; in assay [4], 17.9%; in assay [5], 6.25%; in assay [6], 4.45%.

`COc1ccc2ccccc2c1Cc1c(O)ccc2ccccc12`: the growth inhibition in assay [1] was 15.7%; in assay [2] it was -4.55%; in assay [3] it was 0.75%; in assay [4], -40%; in assay [5], -3.1%; in assay [6] it was 8%.

Regarding `COC(=O)NN1C(C)=C(C(=O)OC)C2(C#N)C(C(=O)OC)=C(C)N(NC(=O)OC)C12N` (stereo not drawn), the growth inhibition is -14.4% in assay [1]; -26.6% in assay [2]; -56% in assay [3]; 9.85% in assay [4]; 10.2% in assay [5]; -18.4% in assay [6].

Consider `O=C1N=C(c2ccccc2)C(c2ccccc2)N1` (stereo not drawn), for which the growth inhibition in assay [1] is -9.3%; in assay [2], 23.1%; in assay [3], 12.9%; in assay [4], -3.85%; in assay [5], -0.4%; in assay [6] it was 8.65%.

In the case of `O=C(O)c1scc2c1CCCC2`, the growth inhibition in assay [1] is -1.65%; in assay [2], -21.7%; in assay [3], -7.5%; in assay [4], -67%; in assay [5], -22.3%; in assay [6], -39.6%.

With `OCCCOc1ccc2ccccc2c1`, the growth inhibition is 21.4% in assay [1]; 10.2% in assay [2]; 28.4% in assay [3]; 3.95% in assay [4]; -7.25% in assay [5]; 9.85% in assay [6].

Take `CC(=O)Nc1ccc2c(c1)Cc1cc(NC(C)=O)c(Cl)cc1-2`: the growth inhibition was 3.15% in assay [1]; 11.9% in assay [2]; -1.45% in assay [3]; 7.95% in assay [4]; -2.35% in assay [5]; -1.2% in assay [6].

Source of the values: PubChem BioAssay (NCI).
